Several values for one entry are separate records, joined by “and”; a condition that tells them apart may be missing. Equal values may be shown once.
What was measured:
Type in all cases: functional
Plasmodium falciparum [1] = test: GSK_TCMDC: Inhibition of Plasmodium falciparum 3D7 in whole red blood cells, using parasite LDH activity as an index of growth. Test compounds present at 2uM
Plasmodium falciparum [2] = test: GSK_TCMDC: Inhibition of Plasmodium falciparum Dd2 in whole red blood cells, using parasite LDH activity as an index of growth. Test compounds present at 2uM
HepG2 = test: GSK_TCMDC: Percent inhibition of human HepG2 cell line. Test compounds present at 10uM.

O=C(O)CCSSc1cccc[n+]1[O-]
Inhibition (Plasmodium falciparum [1]): 95% | Inhibition (Plasmodium falciparum [2]): 0% | Inhibition (HepG2): 100%

CN1CCC(NCc2ccc(-c3ccc(Cl)cc3)cc2)CC1
Inhibition (Plasmodium falciparum [1]): 99% | Inhibition (Plasmodium falciparum [2]): 43% | Inhibition (HepG2): 50%

NC(=O)c1cccc(C(=O)Nc2ccc(-c3cccc(-c4nc5cc(C(F)(F)F)ccc5[nH]4)c3)cc2)c1
Inhibition (Plasmodium falciparum [1]): 100% | Inhibition (Plasmodium falciparum [2]): 86% | Inhibition (HepG2): 74%

COc1ccc(CNCc2ccc(-c3ccc(-c4nc5ccccc5[nH]4)cc3)cc2)cc1.O=C(O)C(F)(F)F
Inhibition (Plasmodium falciparum [1]): 100% | Inhibition (Plasmodium falciparum [2]): 89% | Inhibition (HepG2): 63%

COc1cc(CNC2Cc3ccccc3C2)ccc1Oc1ccc2nc[nH]c2c1.O=C(O)C(F)(F)F
Inhibition (Plasmodium falciparum [1]): 98% | Inhibition (Plasmodium falciparum [2]): 50% | Inhibition (HepG2): 30%

O=C(Cc1ccc[n+]([O-])c1)Nc1cccc(-c2cccc(-c3nc4cc(F)ccc4[nH]3)c2)c1
Inhibition (Plasmodium falciparum [1]): 92% | Inhibition (Plasmodium falciparum [2]): 98% | Inhibition (HepG2): 28%

COc1ccc(-c2ccc(NC(=O)c3ccc(F)cc3)cc2)cc1CN1CCCN(C)CC1.O=C(O)C(F)(F)F
Inhibition (Plasmodium falciparum [1]): 98% | Inhibition (Plasmodium falciparum [2]): 35% | Inhibition (HepG2): 29%

CC(CNC(=O)C(c1cc2ccccc2o1)N1CCN(C(c2ccccc2)c2ccccc2)CC1)c1ccccc1 (centres undefined)
Inhibition (Plasmodium falciparum [1]): 99% | Inhibition (Plasmodium falciparum [2]): 89% | Inhibition (HepG2): 2%

CCCN(Cc1nnc(-c2cccs2)o1)C(=O)CSc1nnnn1-c1cc(C)cc(C)c1
Inhibition (Plasmodium falciparum [1]): 92% | Inhibition (Plasmodium falciparum [2]): 71% | Inhibition (HepG2): 2%

CCc1sc(CN(CCCNc2cc(=O)c3ccccc3[nH]2)Cc2sc(CC)c(Br)c2-c2ccsc2)c(-c2ccsc2)c1Br.Cl
Inhibition (Plasmodium falciparum [1]): 99% | Inhibition (Plasmodium falciparum [2]): 98% | Inhibition (HepG2): 10%

CC(C)N1CCC(N(Cc2ccc(-c3ccc(C(F)(F)F)cc3)cc2)C(=O)Cn2c(SCc3cccc(F)c3F)cc(=O)c3c2CCC3)CC1.O=C(O)C(O)C(O)C(=O)O
Inhibition (Plasmodium falciparum [1]): 88% | Inhibition (Plasmodium falciparum [2]): 42% | Inhibition (HepG2): 44%

Cc1cccc2nc(-c3ccc(-c4cccc(CN5CCN(c6ccncc6)CC5)c4)s3)[nH]c12.O=C(O)C(F)(F)F
Inhibition (Plasmodium falciparum [1]): 100% | Inhibition (Plasmodium falciparum [2]): 99% | Inhibition (HepG2): 48%

CC(C)CC(=O)N(Cc1ccc(-c2ccc(CNC3Cc4ccccc4C3)cc2)cc1)C1CCNCC1.O=C(O)C(F)(F)F
Inhibition (Plasmodium falciparum [1]): 85% | Inhibition (Plasmodium falciparum [2]): 65% | Inhibition (HepG2): 20%

O=C(NCCCCN1CCCC2c3ccc(O)cc3CCC21)c1ccc(-c2ccccc2)cc1 (centres undefined)
Inhibition (Plasmodium falciparum [1]): 96% | Inhibition (HepG2): 32% and 26%

O=C(Nc1ccc(Cl)c(C(F)(F)F)c1)c1ccc(C(=O)Nc2ccc(Cl)c(C(F)(F)F)c2)cc1
Inhibition (Plasmodium falciparum [1]): 88% | Inhibition (Plasmodium falciparum [2]): 27% | Inhibition (HepG2): 9%

Cl.Oc1ccc(-c2ccccc2)cc1CNC1CCCCC1
Inhibition (Plasmodium falciparum [1]): 95% | Inhibition (Plasmodium falciparum [2]): 100% | Inhibition (HepG2): 24%

CCN1CCN(CCCNc2c3ccccc3nc3ccccc23)CC1.Cl
Inhibition (Plasmodium falciparum [1]): 100% | Inhibition (Plasmodium falciparum [2]): 3% | Inhibition (HepG2): 44%

Cl.Nc1ncc(-c2ccccc2)cc1-c1nc2cc(Cl)c(F)cc2[nH]1
Inhibition (Plasmodium falciparum [1]): 100% | Inhibition (Plasmodium falciparum [2]): 91% | Inhibition (HepG2): 37%

Cc1n[nH]c(C)c1C1CCN(CC2CCC(NC(=O)/C=C/c3ccc(Cl)c(Cl)c3)CC2)CC1 (centres undefined)
Inhibition (Plasmodium falciparum [1]): 100% | Inhibition (Plasmodium falciparum [2]): 53% | Inhibition (HepG2): 15%

O=C(NCc1ccccc1)c1ccc(C(=O)NCC2CNCCO2)cc1.O=C(O)C(F)(F)F (centres undefined)
Inhibition (Plasmodium falciparum [1]): 92% | Inhibition (Plasmodium falciparum [2]): 0% | Inhibition (HepG2): 4%

Reference: ChEMBL document CHEMBL1157539, “Thousands of chemical starting points for antimalarial lead identification” (Nature, 2010)
